# Hits are enriched below; roughly 3.2% of the tested compounds scored in any of these assays.
# Coupling enz: counter-screen for Giardia aldolase inhibitors: coupling enzyme system; AID 2472; activity change, negative = inhibition, % at 58.2 µM, hits read low; hit rate 0.67% among 290,000; coupling enzyme system counterscreen, AmpLite Red fluorescence; in the data active means activity change below about -30%
#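 First, compound is pin-transferred into glyceraldehyde-3-phosphate coupling-enzyme reagent at 57.5 uM final and held 10 min at RT. Next, substrate, coupling system and AmpLite Red are added. After 20 min RT, fluorescence (525/598 nm) is read.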
# GALK inhibitor: galactokinase (human) inhibition; Potency, µM (titrated, usually from 57.5 µM), hits mostly inhibitors; Purified GALK, Kinase-Glo residual ATP luminescence; P51570; hit rate 0.007% among 270,000
#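 Luminescence from leftover ATP (Ultra-Glo luciferase/luciferin) served as read-out after a 1 h room-temperature reaction of 5 nM GALK with 35 uM ATP and 100 uM galactose.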
# PLK1 PBD inh: inhibitors of human PLK1 polo-box domain binding. P53350. Plk1 PBD binding of FITC phosphopeptide, fluorescence polarization. Potency, µM, actives largely listed as inhibitors. hit rate 2.8% among 360,000. AID 720504; further: series mostly up to about 57 µM; nearly all actives have a fitted effect of over 65% in size
# USP2a block: inhibitors of human ubiquitin-specific protease USP2a; USP2 core, Ub-CHOP2 coupled fluorogenic reporter, 485/531; Potency, µM (series often up to 38.3 µM), usual class: inhibitors; hit rate 0.01% among 330,000; AID 463254
# Target sequence (O75604 whole entry, looked up): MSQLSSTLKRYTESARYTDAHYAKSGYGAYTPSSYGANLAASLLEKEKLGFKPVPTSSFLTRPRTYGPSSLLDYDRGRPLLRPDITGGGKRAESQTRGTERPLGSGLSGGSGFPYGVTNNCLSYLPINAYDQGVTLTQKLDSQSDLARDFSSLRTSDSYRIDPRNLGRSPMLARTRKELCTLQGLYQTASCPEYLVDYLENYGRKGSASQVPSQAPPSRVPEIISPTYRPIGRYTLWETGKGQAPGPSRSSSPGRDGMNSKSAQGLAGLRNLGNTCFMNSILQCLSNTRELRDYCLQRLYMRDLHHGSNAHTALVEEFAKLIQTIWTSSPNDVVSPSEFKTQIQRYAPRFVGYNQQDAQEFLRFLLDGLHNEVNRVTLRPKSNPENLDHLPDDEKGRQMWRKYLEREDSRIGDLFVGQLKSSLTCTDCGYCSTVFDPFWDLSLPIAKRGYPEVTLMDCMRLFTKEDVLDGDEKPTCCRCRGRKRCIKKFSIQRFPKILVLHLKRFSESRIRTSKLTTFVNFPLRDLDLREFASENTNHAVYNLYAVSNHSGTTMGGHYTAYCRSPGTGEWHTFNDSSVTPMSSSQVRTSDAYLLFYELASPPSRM
#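 Deubiquitinase activity read as fluorescence (485/531 nm) after Ub-CHOP2 cleavage activates the enterokinase reporter on its substrate; USP2 core 10nM, Ub-CHOP2 and substrate 25nM each, 30min compound preincubation then 60min RT; data normalized to NEM, curves fitted.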
# USP1 inh: inhibitors of human USP1/UAF1 deubiquitinase; recombinant USP1/UAF1, Ub-Rhodamine cleavage fluorescence; Potency, µM (doses to about 57.1 µM), most hits filed as inhibitors; O94782; hit rate 0.23% among 390,000; further: nearly all actives have a fitted effect of over 60% in size
#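 High-throughput fluorogenic screen: 1nM USP1/UAF1 complex, Ub-Rho substrate 150nM final, 50mM HEPES pH 7.8 with 0.5mM EDTA, 0.1 mg/ml BSA, 1mM TCEP and 0.01% Tween-20.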
# VDR inhibitor: inhibitors of human vitamin D receptor | P11473 | hit rate 0.93% among 400,000 | VDR-SRC2-3 peptide fluorescence polarization, 2 h | Potency, µM, hits mostly inhibitors
#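 Measured by FP: displacement of SRC2-3 coactivator peptide from VDR by library compounds, following a two-hour ambient incubation.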
# Hits are given with their value; . = inactive; ? = inconclusive; / = no result shown; ! = a repeat was not active. Unless noted, the call rests on the fitted dose curve; in most records, active means well fitted curve in the direction sought with a large enough effect; inconclusive means small, poorly fitted or top-dose-only effect, or another doubt; inactive means no such curve, though single readings can be large; an effect the other way counts as inactive or inconclusive.
SMILES,Coupling enz,GALK inhibitor,PLK1 PBD inh,USP2a block,USP1 inh,VDR inhibitor
CC(C)c1ccc(N(CC(=O)O)S(=O)(=O)c2cccnc2)cc1,.,.,27µM,.,.,.
CCCCNC(=O)c1cc(C)nc2ccccc12,.,.,.,.,.,.
Cc1ccc2cc(CN(CC3CCCO3)S(=O)(=O)c3ccc4c(c3)OCCO4)c(=O)[nH]c2c1C (stereo unspecified),/,/,.,/,.,.
COc1ccc(/C=C/C(=O)c2ccncc2)c2ccccc12,-43,.,.,.,?,25µM
Clc1ccc(-c2nc3ccncc3[nH]2)cc1,.,.,8.4µM,.,.,.
Cc1cc(-c2ccc(N=Nc3ccc4c(S(=O)(=O)O)cc(S(=O)(=O)O)c(N)c4c3O)c(C)c2)ccc1N=Nc1ccc2c(S(=O)(=O)O)cc(S(=O)(=O)O)c(N)c2c1O,-38,/,/,/,/,?
Cc1ccc(N=Cc2cc(Cc3ccccc3Cl)cc([N+](=O)[O-])c2O)c(O)c1,.,.,?,.,17.8µM,.
CNc1cc2c(Nc3cccc(Br)c3)ncnc2cn1,-50,/,/,/,/,.
Nc1cc(=O)[nH]c(SCC(=O)Nc2cccc([N+](=O)[O-])c2)n1,.,.,.,.,?,.
COc1cccc(CNC(=S)NC2CC2)c1,.,.,.,.,.,.
O=C(/C=C/c1ccc(-c2ccccc2[N+](=O)[O-])o1)c1ccccc1,.,/,.,.,?,.
COc1ccc(OCC(=O)Nc2ccc(N3CCOCC3)cc2)c([N+](=O)[O-])c1,.,.,.,.,.,.
O=S(=O)(Nc1ccc(-c2ccc3nncn3n2)cc1)c1cc(F)ccc1F,/,/,.,.,.,.
CC(C)c1cc(C(=O)N/N=C/c2ccco2)n[nH]1,.,.,7.5µM,.,.,.
Cc1ccc(S(=O)(=O)NCCOc2nc(N(C)C)nc(N3CCOCC3)n2)cc1,.,.,.,.,.,.
Nc1ccc2c(C(F)(F)F)cc(C(F)(F)F)nc2n1,.,.,.,.,.,.
COC(=O)CCCC1=CC2=CC(=O)C(C)(OC(=O)c3cccs3)C(=O)C2=CN1C1CCCCC1 (stereo unspecified),-41!,.,.,.,.,.
COc1ccc(/C=N/NC(=O)/C(=C/c2ccccc2)CCO)cc1,.,.,26.7µM,.,.,?
COc1ccc2nc(NC(=O)c3cc(S(=O)(=O)N4CCOCC4)ccc3C)sc2c1,.,.,.,.,.,.
CC(=O)Nc1cc(-c2ccccc2)cn2c(-c3ccc(F)c(Cl)c3)cnc12,/,/,.,/,/,/
Cc1c(C(=O)C(=O)N2CCN(C)CC2)c2ccccc2n1C,.,.,.,.,.,.
CC(Cc1c[nH]c2ccccc12)NC(N)=O (stereo unspecified),.,.,.,.,.,.
CC(=O)Nc1ccc(S(=O)(=O)NN=Cc2ccc(Cl)c(Cl)c2)cc1,/,/,.,/,.,.
COc1ccc(C(=O)NCCCN2CCOCC2)cc1OC,.,.,.,.,.,.
NC(=O)CC[C@H](NC(=O)c1ccc(F)cc1)C(=O)OCC(=O)Nc1c(F)c(F)c(F)c(F)c1F,.,.,.,.,.,.
SMILES,Coupling enz,GALK inhibitor,PLK1 PBD inh,USP2a block,USP1 inh,VDR inhibitor
O=C(N/N=C\c1ccc(Cl)s1)c1ccc(Cn2cccn2)o1,.,.,26.7µM,.,.,70.8µM
CCOc1ccc(N2C(=O)C(Cl)=C(Nc3ccccc3O)C2=O)cc1,.,.,8.44µM,.,.,.
COc1ccc(/C=C/C(=O)c2cc(O)ccc2O)cc1,.,/,/,/,/,7.9µM
COc1ccc(NC(=O)CSc2nc3ccccc3c(=O)n2CCCN2CCCCC2)c(OC)c1,.,.,24µM,.,.,.
O=C(CSc1nncc(=O)[nH]1)Nc1cccc([N+](=O)[O-])c1,.,.,21µM,.,.,?
CCOc1cc(/C=C2\C(=N)N3N=C(S(C)(=O)=O)SC3=NC2=O)ccc1OCCOc1cccc(OC)c1,.,.,27µM,.,?,?
COc1cc(C(=S)N2CCCC2)cc(Cl)c1OCC(=O)Nc1ccc(C)cc1C,.,/,8.44µM,.,.,?
COc1cccc(NC(=S)/C(=C(\[O-])c2ccc(OC(F)F)cc2)[n+]2ccccc2)c1,.,.,.,.,?,.
COc1cnn(-c2ccccc2)c(=O)c1SCc1ccc(Cl)cc1Cl,.,.,?,.,.,.
Nc1ccccc1C(=O)NCc1ccccc1,.,.,3.8µM,.,.,?
Cn1c(C(=O)NCCN2CCCCCC2)cc2c(=O)n(C)c3ccccc3c21,.,.,.,.,.,.
CC(C)O/C(=N/S(=O)(=O)c1ccc(Cl)cc1)c1ccccc1,/,/,.,/,.,.
Cc1ccc(/C=C/C(=O)N2CCN(c3ncccn3)CC2)o1,.,.,30µM,.,.,?
COC(=O)c1cc(=O)nc2sc(-c3ccc(F)cc3)nn12,.,.,6.7µM,.,.,45µM
CCOc1ccc(NC(=S)Nc2cccnc2)cc1,.,.,29.9µM,.,.,.
Cc1ccc(NC(=O)CCC(=O)NNS(=O)(=O)c2ccc(Cl)cc2)cc1C,/,.,.,.,.,.
NC(N)=Nc1nc(C2COc3ccccc3O2)cs1 (stereo unspecified),.,.,.,.,.,.
O=C(CN1C(=O)c2ccccc2C1=O)Nc1ccc(Cl)cn1,.,.,27µM,.,.,.
O=C1C=C(O)c2c(O)cccc2C1=O,.,.,/,.,/,/
CC(=C\c1ccccc1)/C=C1/SC(=S)N(C(C(=O)O)C(C)C)C1=O (stereo unspecified),.,.,29.9µM,.,.,?
Cc1ccc(/C=N/n2c(C)cc(C)c(C#N)c2=O)cc1,.,.,.,.,.,.
N#Cc1c(SC(C(=O)O)c2ccccc2)nc2c(c1-c1cccs1)CCCC2 (stereo unspecified),.,.,30µM,.,.,.
Cc1cc(O)c2c(c1)C(=O)c1cccc(O)c1C2=O,.,/,/,.,/,14µM
O=C(NC(=S)Nn1cnnc1)c1ccccc1Cl,.,.,?,.,.,.
O=C(O)c1ccc2c(c1)S(=O)(=O)N=C1CCCCCN12,.,.,.,.,.,.
COC(=O)c1nc(NC(=O)c2ccccc2Cl)n[nH]1,.,.,?,.,.,.
O=C1C2C3C=CC(CO)(O3)C2C(=O)N1c1ccccc1-c1ccccc1 (stereo unspecified),.,.,7.5µM,.,?,.
COC(=O)c1ccc(N2CCC(C)CC2)c(N)c1,.,.,21.2µM,.,.,?
CCCSC1=C(C#N)C(c2cc(OC)ccc2OC)CC(=O)N1 (stereo unspecified),.,.,.,.,.,.

# Compound activity as filed in PubChem.
